Most compounds without a hit are left out; they make up all but 19% or so of the library.
TDP1 cell noCPT: qHTS for Inhibitors of human tyrosyl-DNA phosphodiesterase 1 (TDP1): qHTS in cells in absence of CPT | Potency, µM (doses to about 46.2 µM), actives largely listed as inhibitors | AID 686978, 2013 | DT40 Tdp1-/- hTDP1 cells, no CPT, ATP luminescence, 48 h | 420,000 compounds, 15% hits; further: nearly all actives have a fitted effect of over 55% in size
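Camptothecin absent (DMSO only). Human TDP1-complemented DT40 knockout cells, 400 cells/well, 37 °C for minimum 48 hr; ATP measured via CellTiter-Glo, 30 min dark incubation, luminescence.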
uPA surface inh: qHTS for Inhibitors of Cell Surface uPA Generation; cell surface uPA generation assay, qHTS; Potency, µM (doses to about 38.3 µM), usual class: inhibitors; 330,000 compounds, 0.31% hits; AID 540303, 2011; active means well fitted inhibition curve with a large enough effect; inconclusive means small, poorly fitted or top-dose-only effect; inactive means no such curve, though single readings can be large or run the other way; tested in mouse RAW 264.7 cells; further: nearly all actives have a fitted effect of over 55% in size
IL-1B inflam inh: qHTS for Inhibitors of Inflammasome Signaling: IL-1-beta AlphaLISA Primary Screen | THP-1 LPS/ATP IL-1B secretion, AlphaLISA, 16 h; hits give low values | activity change, % at 57.5 µM | 360,000 compounds, 4.7% hits | AID 743279, 2014; in the data active means activity change below about -50%; inconclusive means mostly about -30% to -49%
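Secreted IL-1B measured by AlphaLISA bead assay after 16 h compound exposure of THP-1 cells; compounds (final up to 57.5 uM) added 1 h before LPS (250 ng/mL) and ATP (1.25 mM) stimulation; lower signal means less secretion.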
HT1080 IDH1KD tx: qHTS for induction of synthetic lethality in tumor cells producing 2HG: qHTS for the HT-1080-IDH1KD cell line; 360,000 compounds, 2% hits; AID 686971, 2013; HT-1080 IDH1 knockdown viability, ATP luminescence, 48 h; Potency, µM (doses to about 46.1 µM), usual class: cytotoxic
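In this qHTS, HT-1080 cells depleted of IDH1 are exposed for 48 h at 37 °C to compound titrations. Toxicity is scored from CellTiter-Glo luminescence, with DMSO as full viability and medium alone as none.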
TDP1 cell CPT: qHTS for Inhibitors of human tyrosyl-DNA phosphodiesterase 1 (TDP1): qHTS in cells in presence of CPT; AID 686979, 2013; 420,000 compounds, 12% hits; chicken DT40 Tdp1-/-;hTDP1 cells + 20 nM CPT, ATP luminescence, 48 h; Potency, µM (series often up to 46.2 µM), actives largely listed as inhibitors; further: nearly all actives have a fitted effect of over 55% in size
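Chicken DT40 Tdp1-/- cells stably complemented with human TDP1 were seeded at 400 cells/well in medium containing 20 nM camptothecin, exposed to pin-transferred compounds, and grown at 37 °C for at least 48 hr. Viability was read as ATP luminescence.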
HT1080NT lethal: qHTS for induction of synthetic lethality in tumor cells producing 2HG: qHTS for the HT-1080-NT fibrosarcoma cell line | 360,000 compounds, 1.6% hits | HT-1080-NT fibrosarcoma viability, CellTiter-Glo ATP luminescence, 48 h | Potency, µM (doses to about 46.1 µM), actives largely listed as cytotoxic;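 further: NT is the 2HG producing partner of a matched IDH1 knockdown line; nearly all actives have a fitted effect of over 55% in size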
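Compounds were tested in concentration-response format on HT-1080-NT cells for 48 hours at 37 degrees C. Cell viability came from CellTiter-Glo luminescence; curves were classified by r2, response magnitude and activity.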
Hits are given with their value; i = inactive; ? = inconclusive; nt = no result given; [ ] = another dose, or the depositor's remark. Unless noted, the call rests on the fitted dose curve; in most records, active means well fitted curve in the direction sought with a large enough effect; inconclusive means small, poorly fitted or top-dose-only effect, or another doubt; inactive means no such curve, though single readings can be large; an effect the other way counts as inactive or inconclusive.

SMILES	TDP1 cell noCPT	uPA surface inh	IL-1B inflam inh	HT1080 IDH1KD tx	TDP1 cell CPT	HT1080NT lethal
CC(NC(=O)/C=C/c1ccco1)c1nc2ccccc2n1Cc1cccc(Cl)c1 (stereo not drawn)	?	i	i	i	?	i
COc1ccc(CN2CCN(c3ccc(F)cc3)CC2)c(OC)c1OC	?	i	i	i	?	i
O=C(CCNC(=O)c1ccc(Br)cc1)NCCCN1CCCC1=O	i	i	i	i	i	i
Oc1c(Br)cc(Br)cc1-c1nc2ccccc2s1	i	nt	nt	nt	i	nt
Cc1cc(C)c2sc(N(CCN(C)C)C(=O)CCS(=O)(=O)c3ccccc3)nc2c1	18.4µM	i	i	i	23.1µM	i
Cc1ccc(Sc2nc(-c3ccccc3)nnc2C(F)(F)F)cc1	20.6µM	i	i	i	20.6µM	i
CS(=O)(=O)N1N=C(c2ccc(Br)cc2)CC1c1cccs1 (stereo not drawn)	25.9µM	i	i	i	20.6µM	i
Cc1ccc(-c2nnn(CC(=O)N3CCCc4ccccc43)n2)cc1	i	i	i	i	?	i
COc1ccc(/C=N/NC(=O)c2[nH]c3ccc(Cl)cc3c2-c2ccccc2)c(C(=O)O)c1OC	?	i	i	?	i	i
Cc1cc(N2CCCC2=O)ccc1S(=O)(=O)NC1CCCCC1	20.6µM	i	i	i	?	i
CC(=O)Nc1nc(-c2cc([N+](=O)[O-])cs2)cs1	?	i	i	i	i	i
O=C(NCc1ccco1)/C(=C/c1ccc(Br)cc1)NC(=O)c1ccco1	i	i	i	?	i	?
COc1cccc(Cn2c(Cn3c(-c4cnccn4)nc4ccccc43)nc3ccccc32)c1	?	nt	i	i	i	i
Cc1onc(-c2c(F)cccc2Cl)c1C(=O)ONC(=O)c1ccco1	i	i	i	i	i	i
O=C1ON=C(c2ccc(Cl)cc2)/C1=C/c1ccc(O)cc1	11.6µM	i	-102.0	?	7.31µM	?
O=C(O)c1cc(-c2ccc(O)cc2)on1	i	i	i	i	i	i
CC(=O)Nc1ccc(-c2ccnc3c2CC(C(=O)NCCC(F)(F)F)O3)cc1 (stereo not drawn)	15µM	nt	i	?	13µM	i
COc1cccc(OCc2nc3ccccc3n2Cc2ccccc2)c1	18µM	nt	nt	nt	?	nt
COc1ccc(Cn2c(O)c(C=Nc3ccccc3C(=O)O)c3ccccc3c2=O)cc1	10.3µM	i	i	i	14.6µM	i
CN1C(=O)/C(=C/c2ccccc2Cl)Sc2ccc(C(=O)N3CCCC3)cc21	25.9µM	i	i	i	?	i
Nc1nc(NCCc2ccc(O)cc2)nc2nc(-c3ccco3)nn12	11.6µM	nt	nt	nt	14.6µM	nt
C=CCN(CC=C)C(=O)c1cccc(S(=O)(=O)N2c3ccccc3CC2C)c1 (stereo not drawn)	16µM	i	i	i	16µM	i
Cc1cccc(C(=O)Nc2ccc(C(=O)c3ccncc3)cc2)c1	15µM	nt	i	i	?	i
CC(=O)Nc1cccc(N)c1	i	i	i	i	i	i
COc1ccc(/C=N/Nc2cc(N(C)C)nc(N(C)C)n2)cc1	?	i	-75	i	?	i
SMILES	TDP1 cell noCPT	uPA surface inh	IL-1B inflam inh	HT1080 IDH1KD tx	TDP1 cell CPT	HT1080NT lethal
O=C(NCc1ccccc1CN1CCCC1)c1ccc(S(=O)(=O)Nc2ccccc2F)cc1	?	nt	i	i	i	i
COc1ccc(Cn2c(O)c(/C=N/NC(=O)c3cccnc3)c3ccccc3c2=O)cc1	23.1µM	i	i	20.6µM	14.6µM	?
O=C(Cc1coc2cc(O)ccc12)NNC(=O)c1ccc(Br)s1	i	i	i	i	i	i
OC1CCN(c2c3c(nc4cc(-c5ccc(F)cc5)nn24)CCC3)CC1	?	i	i	i	16.4µM	i
Cc1ccc(NC(=O)CCCn2c(=O)c3cccn3c3ccccc32)c(Cl)c1	12µM	nt	nt	nt	15µM	nt
O=C(Nc1cccc(-c2nn[nH]n2)c1)c1csc2c1CCCC2	i	i	i	i	i	i
CCOC(=O)c1nnc(-c2ccccc2)nc1Sc1c(Cl)cccc1Cl	16.4µM	i	-116.1	20.6µM	20.6µM	?
CCCN(Cc1nnc(-c2ccccc2Cl)o1)C(=O)c1cc([N+](=O)[O-])cc([N+](=O)[O-])c1	6.51µM	i	i	i	6.51µM	i
O=C(Nc1ccncc1)C1CC1c1ccccc1 (stereo not drawn)	?	i	i	i	15.8µM	i
Cc1cc(O)c(CN2CCN(S(=O)(=O)c3cccs3)CC2)cc1C(C)C	?	i	i	i	23.1µM	i
Cc1nc(N2CCN(C(=O)c3ccco3)CC2)nc2c1C(=O)CCC2	i	i	i	i	?	i
O=C(CCCc1nc(-c2ccc(Cl)cc2)no1)N1CCOCC1	16.4µM	nt	i	i	23.1µM	i
Cc1cc(N/N=C/c2ccc(F)cc2)nc(-n2nc(C)cc2C)n1	3.66µM	i	i	1.84µM	2.91µM	?
CC1(C(=O)NCc2ccccc2Br)CCN1C(=O)CCc1ccc(Cl)cc1Cl (stereo not drawn)	i	nt	?	?	?	?
O=C(c1cc2ccccc2[nH]1)c1cc2cc(O)ccc2[nH]1	15.8µM	nt	nt	nt	?	nt
CN(c1ccccc1)S(=O)(=O)c1cccc(C(=O)OCC(=O)Nc2ccc(C(N)=O)cc2)c1	?	i	i	i	?	i
CCCCc1ccc(NC(=S)NCc2ccccc2OC)cc1	i	i	i	i	i	i
Cc1cc(N)ncc1[N+](=O)[O-]	i	i	i	i	i	i
COc1ccc([C@H]2C[C@@H](O)C[C@@H](CCn3cc(-c4ccccc4)nn3)O2)cc1	i	nt	i	i	i	i
Cc1cc(Cl)c2oc(C(=O)N(C)Cc3ccon3)c(C)c2c1	i	i	i	i	?	i
CC(C)C(NC(=O)c1ccccc1)C(=O)N1CCN(C/C=C/c2ccccc2)CC1 (stereo not drawn)	?	i	i	i	?	i
COc1ccc(NC(=O)Cn2c(=O)n(-c3ccc(CC(=O)NCC4CCCO4)cc3)c(=O)c3ccccc32)c(OC)c1 (stereo not drawn)	i	nt	nt	nt	i	nt
O=C(N/C(=C\c1ccco1)C(=O)N1CCCC1CO)c1ccccc1 (stereo not drawn)	i	i	i	i	i	i
Cc1noc2ncnc(Oc3cc(Cl)ccc3Cl)c12	i	i	-102	i	i	?
